# Assay results from PubChem BioAssay (Tox21).
# Values joined by “and” are separate entries in the source; they are usually repeats but may differ in a detail not shown here. Equal values may be shown once. Inconclusive results are not listed. Active and inactive are the calls of the source. Calls come from the whole dose curve; as a rule, active = well fitted cell-killing curve with a large enough effect in the repeat runs; inconclusive = weak or mixed curves, or effect the other way; inactive = flat fitted curve, though single readings scatter.
# Assay: qHTS assay to identify small molecule agonists of the sonic hedgehog signaling (Shh) pathway - cell viability counter screen (AID 1259366); note: nearly all actives have a fitted effect of over 50% in size
# Conditions: NIH/3T3 Gli1-Luc viability, CellTiter-Fluor, 24 h; series mostly up to 92.4 µM; viability change, negative = cytotoxic: at the top concentration
# From the text: National Center for Advancing Translational Sciences [NCATS]
# NIH Chemical Genomics Center [NCGC]
# U.S. Environmental Protection Agency [EPA]
# National Institutes of Environmental Health Sciences [NIEHS]
# National Toxicology Program [NTP]
# U.S. Food and Drug Administration [FDA]
# The sonic hedgehog (Shh) pathway is essential for normal embryonic development. Dysregulation of the Shh pathway can cause severe developmental defects in organs. Therefore chemicals that interfere with the pathway are potential developmental toxicants. A cell line designated 3T3Gli1-Luc (DMB/OARSA/CFSAN/FDA, Laurel, MD), a NIH/3T3 derived clone containing stably integrated Gli1-Luc reporter is used to detect chemical interference of the Shh pathway, by changes in the expression of the firefly Luc gene under the control of the Gli1 transcriptional response element. This cell line was used to screen Tox21 libraries for identifying and prioritizing the potential developmental toxicants that interfere Shh pathway. The cytotoxicity of the compounds was tested in parallel by measuring the cell viability using CellTiter-Fluor assay system (Promega, Madison, WI) in the same wells.
# Tox21 Assay Protocol Summary:
# 3T3 Gli1-Luc cells were dispensed at 2,000 per well in 5uL of culture medium into white solid bottom 1536-well plates (Greiner Bio-One, Monroe, NC) using a Multidrop Combi (Thermo Scientific, Waltham, MA) dispenser. The assay plates were incubated at 37 C and 5% CO2 for 4hr, and then 23nL of compounds dissolved in DMSO and positive control were transferred using a Pintool station (Wako, San Diego, CA). The assay plates were incubated at 37C and 5% CO2 for 24hr. For viability read, after 23hr of compound treatment, 1uL of CellTiter-Fluor reagent (Promega Corporation, Madison, WI) was added to each well of the assay plates using Flying Reagent Dispenser (FRD, Aurora Discovery, San Diego, CA) and incubated the assay plates at 37C for 1hr. The fluorescence signal was quantified using a ViewLux plate reader (Perkin Elmer, Shelton, CT).
# % is set by controls: 0 for no effect and ±100 for the full control effect; potency is the fitted concentration of half-maximal effect.
Compound,Potency,"viability change, negative = cytotoxic"
O=C(Nc1ccc2c(O)c(N=Nc3ccc(N=Nc4ccc(S(=O)(=O)O)cc4)cc3)c(S(=O)(=O)O)cc2c1)c1ccccc1,10.9 µM (active),–
O=C(O)c1cc(=O)c2ccccc2o1,–,1.58% [at 42.5 µM] (inactive)
Clc1nnc(Cl)c2ccccc12,–,6.48% (inactive)
O=C(O)c1cc(O)c2ccccc2c1O,9.69 µM (active),–
C1CCC(SSC2CCCCC2)CC1,–,-3.67% (inactive)
CCCCC(CC)COC(=O)CCCCC(=O)OCc1ccccc1 (stereo not given),–,-3.45% (inactive)
Sc1nc2ccccc2s1,–,0.418% (inactive)
COc1ccc(-c2coc3cc(O)ccc3c2=O)cc1,–,-4.14% (inactive)
COc1ccc(NC(=O)CC(C)=O)cc1,–,-2.9% (inactive)
CCN(CC)C(=O)c1cc(S(=O)(=O)Cc2ccccc2)c(N2CCC(c3ccccc3)CC2)cc1N(CC)CCN(C)C,13.5 µM (active),–
OCCN1CCN(CCCN2c3ccccc3Sc3ccc(C(F)(F)F)cc32)CC1,23.7 µM (active),–
C=CC(=O)OCCOC(=O)C=C,–,-1.09% (inactive)
CCc1cccc(CC)c1NC(=O)CN(CC(=O)O)CC(=O)O,–,-2.16% [at 42.5 µM] (inactive)
COC(=O)C1=C(C)NC(C)=C(C(=O)OCCN2CCN(C(c3ccccc3)c3ccccc3)CC2)C1c1cccc([N+](=O)[O-])c1 (stereo not given),–,-11.1% [at 42.5 µM] (inactive)
CC1(C)CCC[C@]2(C)[C@H]3CC(=O)O[C@]3(C)CC[C@@H]12,–,-8.2% (inactive)
C=C(C)c1cccc(C(=C)C)c1,–,0.17% (inactive)
O=C(O)c1ccc2cc(C(=O)O)ccc2c1,–,0.927% (inactive)
Oc1ccccc1O,9.81 µM (active) and 15.4 µM (active),–
[Cl][Pt-2]([Cl])([Cl])[Cl],–,-7.69% (inactive)
Cc1cccc(C)c1NC(=O)c1ccc(N)cc1,–,1.2% [at 42.5 µM] (inactive)

Compound,Potency,"viability change, negative = cytotoxic"
O=C(O)[C@H](O)[C@@H](O)[C@H](O[C@@H]1O[C@H](CO)[C@H](O)[C@H](O)[C@H]1O)[C@H](O)CO,–,-2.19% [at 42.5 µM] (inactive)
O=C(O)c1cc(N=Nc2ccc([N+](=O)[O-])cc2)ccc1O,26.8 µM (active),–
CC(CO)Oc1ccccc1 (stereo not given),–,-9.33% (inactive)
COC(=O)c1ccccc1C,–,3.42% (inactive)
c1ccc(C(O[C@@H]2CCCN(CCc3ccc4c(c3)OCO4)C2)c2ccccc2)cc1,–,-0.853% (inactive)
Cc1cccc(C(=O)O)c1O,–,-4.79% [at 42.5 µM] (inactive)
O=C1c2ccccc2C(=O)N1SC1CCCCC1,30.6 µM (active),–
CN1CCN2c3ccccc3Cc3ccccc3C2C1 (stereo not given),–,-26.4% [at 42.5 µM] (inactive)
CCCCCCCC/C=C\CCCCCCCCN,–,-0.412% [at 42.5 µM] (inactive)
NC[C@H]1O[C@H](O[C@H]2[C@H](O[C@@H]3O[C@H](CO)[C@@H](O)[C@H]3O)C(O)[C@H](N)C[C@@H]2N)[C@H](N)[C@@H](O)[C@@H]1O (stereo not given in full),–,2.25% [at 8.39 µM] (inactive)
O=C(Oc1ccccc1)Oc1ccccc1,–,4.09% (inactive)
Oc1c(I)cc(Cl)c2cccnc12,inactive,–
CC(=O)[C@H]1CC[C@H]2[C@@H]3CCC4=CC(=O)CC[C@]4(C)[C@H]3CC[C@]12C,–,28% (inactive)
NC(=S)NC(N)=S,–,14.7% (inactive)
O=S(=O)(O)c1ccc(Nc2nc(Nc3ccc(/C=C/c4ccc(Nc5nc(Nc6ccc(S(=O)(=O)O)cc6)nc(N(CCO)CCO)n5)cc4S(=O)(=O)O)c(S(=O)(=O)O)c3)nc(N(CCO)CCO)n2)cc1,–,25.7% [at 42.5 µM] (inactive)
CC(CCc1ccccc1)NCC(O)c1ccc(O)c(C(N)=O)c1 (stereo not given),19.3 µM (active),–
O=[N+]([O-])c1cccc(C(F)(F)F)c1,–,0.934% (inactive)
CCCC(=O)OCCc1ccccc1,–,0.538% (inactive)
Cc1ccc(N/N=c2\c(=O)cc/c(=N\Nc3ccc(S(=O)(=O)O)cc3)c2=O)c(C)c1,30.6 µM (active),–
Nc1nc(N)nc(-c2cc(Cl)ccc2Cl)n1,–,-4.16% [at 42.5 µM] (inactive)
